Screens: PubChem BioAssay, National Center for Advancing Translational Sciences (NCATS)
Only some compounds are listed: those with a hit (about 11% of all), similar ones and a draw of the others.
HPGD block: qHTS Assay for Inhibitors of HPGD (15-Hydroxyprostaglandin Dehydrogenase) | purified HPGD, NADH fluorescence kinetic, PGE2 substrate | Potency, µM, usual class: inhibitors | 4.3% of 150,000 active | AID 894, 2007
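NADH formation kinetics: reaction with 30 uM PGE2 and 1 mM NAD+ (final), 20 nM enzyme, Tris-HCl pH 8 with Tween 20, after 15 min compound preincubation at room temperature. Fluorescence change, last versus first of five reads.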
PNC inhibitor: High Content Assay for Compounds that inhibit the Assembly of the Perinucleolar Compartment; PC3M PTB-GFP, PNC prevalence imaging, 16 h; hits give low values; activity change (PNC), negative = inhibition, % at 10 µM; 3.1% of 140,000 active; AID 2417, 2010;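 active means readout at or below -70, meaning at least 70% loss of cells showing the perinucleolar compartment, a nuclear body marking cancer cells; inconclusive means readout between -30 and a set limit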
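Read-out is percentage of cells bearing a perinucleolar compartment, from automated 20x imaging of fixed, Hoechst-stained PC3M PTB-GFP cells. Cells were seeded 4 h, then exposed 16 h to compound (23 nl of library stock) in duplicate plates.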
ALDH1A1 block: qHTS Assay for Inhibitors of Aldehyde Dehydrogenase 1 (ALDH1A1); Aldehyde dehydrogenase 1A1 (Homo sapiens), P00352; Purified ALDH1A1, NADH fluorescence, propionaldehyde substrate; Potency, µM (titrated, usually from 75.3 µM), usual class: inhibitors; 7.3% of 220,000 active; AID 1030, 2008
Target sequence (P00352 whole entry, looked up): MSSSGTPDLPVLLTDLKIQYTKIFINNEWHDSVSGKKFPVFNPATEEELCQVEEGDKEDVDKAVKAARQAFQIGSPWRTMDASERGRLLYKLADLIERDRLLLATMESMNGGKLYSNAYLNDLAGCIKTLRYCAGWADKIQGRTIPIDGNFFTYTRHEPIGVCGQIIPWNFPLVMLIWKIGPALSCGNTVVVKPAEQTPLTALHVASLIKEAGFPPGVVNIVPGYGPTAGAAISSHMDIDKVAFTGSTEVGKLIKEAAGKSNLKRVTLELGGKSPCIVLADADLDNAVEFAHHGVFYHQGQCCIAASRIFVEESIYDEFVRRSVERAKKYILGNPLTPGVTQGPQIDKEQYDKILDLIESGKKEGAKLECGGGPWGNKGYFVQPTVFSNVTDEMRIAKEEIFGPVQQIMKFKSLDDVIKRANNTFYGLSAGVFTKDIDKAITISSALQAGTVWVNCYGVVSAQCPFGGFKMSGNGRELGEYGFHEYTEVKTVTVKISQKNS
A number is an active result; 0 = inactive; ? = inconclusive; - = no result shown; [ ] = remark or other dose. Unless noted, the call rests on the fitted dose curve; in most records, active means well fitted inhibition curve with a large enough effect (not every such curve was filed as active); inconclusive means small, poorly fitted or top-dose-only effect, or another doubt; inactive means no such curve, though single readings can be large or run the other way.

SMILES	HPGD block	PNC inhibitor	ALDH1A1 block
O=C(CCSCc1ccc(Cl)cc1)NC1CCCC1	18µM	0	0
O=C(NCc1ccco1)c1cccc(NS(=O)(=O)c2cccc(F)c2)c1	0	?	?
CSc1nnc(C(C)c2ncc(C(F)(F)F)cc2Cl)n1C (configuration not stated)	-	-	0
COC(=O)CNC(=O)CCc1nnc(C2(c3ccc(Cl)cc3)CCC2)o1	-	-	8.9µM
Cn1ncc([N+](=O)[O-])c1C(=O)Nc1ccc(C2CCCCC2)cc1	-	-	0
N#Cc1ccc(CN2CC[C@@]3(CCCN(C(=O)c4cccc(F)c4)C3)C2)cc1	28µM	-	0
CCn1nnnc1SCC(=O)Nc1ccc(OC)cc1	0	-100	0
Nc1ccccc1CCCC(=O)O	0	-	0[13.5 µM]
CN(Cc1ccc(F)cc1)Cc1nc(-c2cnccn2)no1	-	-	0
CCOCCCNC(=O)C(c1ccccc1)N(Cc1cccs1)C(=O)c1ccccc1O (configuration not stated)	-	-	0
COc1ccc2c(c1)O[C@H](c1cccc(C(F)(F)F)c1)[C@@H](O)C2=O	-	-	0[13.5 µM]
CCCCc1ccc(NC(=O)CSCc2cc(=O)[nH][nH]2)cc1	0	0	0
FC(F)(F)c1ccccc1NC(=S)N1CCCC1	-	-	0
COc1ccc(CC(NC(C)=O)C(=O)NC2CCN(C(=O)NCc3ccccc3)CC2)cc1OC (configuration not stated)	0	0	0
O=C(CCc1ccccc1)NNC(=O)Cc1ccc(Cl)cc1	-	-	0
CC(=NC1CC1)c1c(-c2ccccc2)[nH]n(-c2nc3ccccc3s2)c1=O	0	0	0
CNC(=O)c1cc(NC(=O)CCn2nc(-c3ccccc3)c3ccccc3c2=O)ccc1OC	-	-	0
CCOc1ccc(CC(=O)NNC(=S)Nc2ccc(OC)c(OC)c2)cc1	-	-	0
O=C(NCc1ccc2c(c1)OCO2)C1CCCN1S(=O)(=O)c1ccc(Cl)cc1 (configuration not stated)	-	-	0
Cc1ccc(NC(=O)CCn2nnc3ccccc32)cc1	-	-	0
Cc1cc(C)c2[nH]c(=O)c(CN(Cc3cccs3)C(=S)NCc3ccco3)cc2c1	0	0	?
O=C1c2ccccc2NC(c2ccc(O)cc2)N1Cc1ccco1 (configuration not stated)	?	0	?
O=C(Nc1ccc(-c2noc(CCc3ccccc3)n2)cc1)c1ccco1	25µM	-89	?
Cc1ccc(-c2nc(SCC(=O)N(C)C3CCS(=O)(=O)C3)[nH]c2-c2ccc(C)cc2)cc1 (configuration not stated)	0	0	?
CC=C(Cl)Cl	0	-	0
SMILES	HPGD block	PNC inhibitor	ALDH1A1 block
CC1CCc2sc(NC(=S)NC(=O)c3ccccc3)c(C#N)c2C1 (configuration not stated)	0	-80	10µM
CCCn1c(=O)c(C(=O)NNS(=O)(=O)c2ccc(Cl)cc2)c(O)c2ccccc21	0	0	32µM
Cc1cc(C)cc(OC(=O)C23CCC(C)(C(=O)O2)C3(C)C)c1 (configuration not stated)	-	-	0
O=C(CN1CCCCC1)N1CCN(C(=O)CN2CCCCC2)CC1	0	0	0
COc1ccc(NC2SC(=O)N(C)C2=O)cc1 (configuration not stated)	-	-	0
COC(=O)c1c(NC(=O)CSc2ncnc3[nH]ncc23)sc2c1CCC2	-	-	14µM
O=S(=O)(Nc1ccc(Cc2ccncc2)cc1)c1cccs1	28.2µM	0	0
c1ccc(CCNc2ncnc3scc(C4COc5ccccc5O4)c23)cc1 (configuration not stated)	0	?	0.056µM
CC1=N/C(=C/c2ccco2)C(=O)O1	-	-	0
Cc1ccc2nc(SCC(=O)NCc3ccco3)[nH]c2c1	0	0	0
FC(F)(F)COc1ccc(-n2ccnc2)nn1	-	-	0
N#Cc1cc2c(nc1SCC(=O)Nc1sc3c(c1C#N)CCC3)CCCC2	0	0	?
COc1ccccc1CNC(=O)COC(=O)c1cc(-c2ccco2)nc2ccccc12	?	0	?
COC(=O)C1=C(C)N(Cc2ccccc2)[C@]23O[C@](C(=O)OC)(C(=O)N2C1c1ccccc1)C1C(=O)N(c2ccccc2)C(=O)C13 (some centres not stated)	-	-	0[13.5 µM]
CCOc1ccc2nc(SCC(=O)Nc3ccc4c(c3)OCCO4)[nH]c2c1	0	0	?
COc1cc(/C=C2/NC(=O)N(Cc3ccccc3F)C2=O)ccc1Oc1ccc([N+](=O)[O-])cn1	0	0	0.224µM
COc1ccc(NS(=O)(=O)c2cccc(Cl)c2)cc1S(=O)(=O)N1CCCCC1	0	0	15.8µM
CS(=O)(=O)N1CCc2cc(-c3csc(NC(=O)Cc4cccs4)n3)ccc21	0	0	13µM
Cc1ccc(CSCCNC(=O)CCSc2ccccc2)cc1	?	0	?
Nc1oc2ccc(F)cc2c(=O)c1C=O	0	0	0
CC(C)OC(=O)/C(=C/c1cccnc1)NC(=O)c1ccccc1	0	-92	0
COCCCNC(=O)C1CCCN(S(=O)(=O)c2ccc(C)cc2)C1 (configuration not stated)	0	-100.0	0
Cc1cnc(C(=O)N2CCCC(C(=O)c3cccc(OC(C)C)c3)C2)cn1 (configuration not stated)	-	-	0
CCOC(=O)CNS(=O)(=O)c1cc(-c2nnc(Nc3ccc4c(c3)OCO4)c3ccccc23)ccc1C	0	0	?
O=C1C2CC=C(Cl)CC2C(=O)N1CN(Cc1ccco1)CN1C(=O)C2CC=C(Cl)CC2C1=O (configuration not stated)	0	-96	?
SMILES	HPGD block	PNC inhibitor	ALDH1A1 block
COc1ccc2c(c1)Cc1sc(NC(=O)c3cccs3)nc1-2	0	?	2.5µM
Cc1ccc(NC(=S)NCc2ccc3c(c2)OCO3)cc1C	0	0	?
Cc1cccc(NNC(N)=S)c1C	-	-	13µM
Nc1cc(N)nc(SCC(=O)NCC2CCCO2)n1 (configuration not stated)	0	0	0
COc1cc(S(=O)(=O)n2cnc(C)c2)ccc1Br	-	-	0
Cc1ccccc1OCC(O)Cn1c(SC(C)C)nc2c1c(=O)[nH]c(=O)n2C (configuration not stated)	14.1µM	?	7.08µM
COC(=O)c1cc(C(=O)c2ccc(Cl)cc2)n2c(=O)/c(=C\N(C)C)sc12	-	-	0.25µM
CCOC(=O)N1CCN(C(=O)c2cn(CC)c3ccc(S(=O)(=O)N4CC(C)CC(C)C4)cc3c2=O)CC1 (configuration not stated)	-	-	0
O=C1C=C(c2ccccc2)C[C@H](c2cccs2)[C@H]1n1nnc([N+](=O)[O-])n1	0	0	10µM
Cn1c(=S)c2[nH]c(SCc3cccnc3)nc2n(C)c1=O	4µM	-	?
COc1cccc(CN2CCCC(C(=O)c3ccc4c(c3)OCO4)C2)c1O (configuration not stated)	-	-	0
COC(=O)c1ccccc1NC(=O)Cc1nc(-c2ccccc2)sc1-c1ccc(C)cc1	0	0	10µM
Nc1ccc(C(=O)Nc2ccco2)cc1	0	-100.0	0
O[C@@H](COc1cccc2ccccc12)CN1CCOCC1	0	-	0[13.5 µM]
COC(=O)c1ccc(N2CCCCC2)c(NS(=O)(=O)c2ccc(C)cc2)c1	0	0	7.9µM
COc1ccc(Oc2ccc(N/C=C3/CCCC3=O)cc2)cc1	0	0	?
COc1ccc(C(=O)OCC(=O)c2cc(OC)ccc2OC)c(OC)c1	0	0	0
